# Shown are actives, neighbours in structure and some others; about 2.1% of the full set was active somewhere.
# IDE inh = inhibitors of human insulin-degrading enzyme in cells; P14735; HEK cells, FAbetaB cleavage, fluorescence polarization; inhibition, % at 5.59 µM; 320,000 tested, 0.41% active;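 active = percent inhibition above the average of all tested compounds plus 3 SD, set per screening campaign, cut at about 16% in these data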;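 note: IDE supplied by intact live HEK cells; FP after avidin binding of uncleaved biotin substrate so inhibition keeps polarization high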
# IDE act = activators of human insulin-degrading enzyme in cells. P14735. HEK cells, FAbeta-B cleavage, fluorescence polarization; 0% vehicle, 100% cell-free pure enzyme wells. activation, % at 5.96 µM. 340,000 tested, 0.073% active. AID 493087;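 active = activation above the mean of all tested compounds plus 3 SD, set per screening campaign, cut at about 17% in these data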
# LANA-H2A inh = blocks KSHV LANA binding to histone H2A/H2B | Q9QR71 | cell-free LANA-H2A/H2B peptide, fluorescence polarization | inhibition, % (no concentration beside the values) | 320,000 tested, 0.6% active | AID 2629; in the data active = inhibition mostly above about 10%, no sharp cut-off; inactive = mostly below about 6.7%
# SUMO Mot1 rescue = inhibitors of SUMOylation pathway: yeast Mot1-301 growth rescue. 320,000 tested, 1% active. S. cerevisiae Mot1-301 growth rescue, ATP luminescence, 38.5C; percent above DMSO median, 100 means doubled. growth rescue, % at 18.8 µM. AID 2716;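 active = every valid replicate shows activation above 250% relative to neutral control wells; inactive = the rest, any valid replicate at or below 250%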
# HDAC3 inh = human HDAC3 inhibition; recombinant HDAC3, fluorogenic peptide/trypsin coupled, fluorescence; inhibition, % at 8.3 µM; 320,000 tested, 0.15% active; AID 2718; in the data active = inhibition above about 26%, passing the limit was not always enough; inconclusive = no clear call, values can overlap the other calls
# Target sequence (O15379 whole entry, looked up): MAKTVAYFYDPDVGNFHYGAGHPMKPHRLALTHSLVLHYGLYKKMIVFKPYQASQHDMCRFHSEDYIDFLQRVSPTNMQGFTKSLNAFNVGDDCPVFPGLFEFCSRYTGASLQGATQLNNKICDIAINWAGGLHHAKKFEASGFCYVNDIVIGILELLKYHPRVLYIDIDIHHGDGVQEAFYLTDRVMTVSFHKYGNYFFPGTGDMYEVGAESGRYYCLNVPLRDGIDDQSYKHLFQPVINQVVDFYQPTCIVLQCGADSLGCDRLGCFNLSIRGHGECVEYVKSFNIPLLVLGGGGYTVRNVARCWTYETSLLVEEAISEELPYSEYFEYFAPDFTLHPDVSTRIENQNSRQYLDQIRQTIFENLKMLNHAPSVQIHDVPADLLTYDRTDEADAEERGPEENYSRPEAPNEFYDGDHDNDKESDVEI
# IDE cell inh cf = cellular human IDE inhibition, confirmation; shares compounds with IDE inh; HEK cells, FAbetaB cleavage, fluorescence polarization; inhibition, % at 5.59 µM; 1,200 tested, 51% active; AID 435028;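 active = mean inhibition across triplicate wells above the cutoff set by the earlier primary insulin-degrading enzyme screen, cut at about 16% in these data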
# HEK293 tox = counter-screen for IDE inhibitors: cytotoxicity in HEK cells. HEK293 cytotoxicity, ATP luminescence. inhibition, % at 5.59 µM. shares compounds with IDE inh. 1,200 tested, 28% active; in the data active = inhibition above about 22%
# IDE FP artifact = counter-screen for IDE inhibitors: fluorescent artifacts; AID 588718; 30 tested, under 10 active; FP counterscreen for fluorescent artifacts, IDE probe project; shares compounds with IDE inh; IC50, µM; call rule not given here
# Numbers stand for hits; n = inactive; u = inconclusive; x = no result given.
SMILES,IDE inh,IDE act,LANA-H2A inh,SUMO Mot1 rescue,HDAC3 inh,IDE cell inh cf,HEK293 tox,others
Oc1sc(C=Nc2ccccc2)c2ccccc12,26,n,n,n,n,30,n,
CNC(=O)c1c(NC(=O)c2ccc(S(=O)(=O)N3CCCC3)cc2)sc2c1CCN(C(C)C)C2,43,x,n,n,n,n,n,
COc1cccc(C2=CC(c3ccc(N(C)C)cc3)n3nnnc3N2)c1 (stereo not given),44,n,n,n,n,37,39,
O=C(C1CC1)N1CCN(c2ccnc3cc(Cl)ccc23)CC1,22,n,n,n,n,16,n,IDE FP artifact=n
COc1cccc(-c2nn(C)c3sc(C(=O)Nc4ccc5c(c4)OCCO5)cc23)c1,25,n,n,n,n,n,n,
O=C1CCC/C(=N/NC(=O)c2sc3ccccc3c2Cl)C1,26.3,n,n,n,n,27.0,n,
NC(=S)N/N=C\c1ccc(-c2cccc(Cl)c2Cl)o1,27,n,n,n,n,n,28,
Cc1cccc(N2CCN(C(=O)CCn3c(=O)[nH]c4ccsc4c3=O)CC2C)c1 (stereo not given),24,n,n,n,n,n,n,
Cc1cccc(CCN2CCN=C2N(C)C)c1,n,n,n,n,n,x,x,
CCOc1ccc(C(=O)NCCc2cnc[nH]2)cc1OCC,n,n,n,n,n,x,x,
Cc1ccc(-c2ccccc2NC(=O)CCl)o1,n,n,n,n,n,x,x,
COc1ccccc1NC(=O)CSc1nnc(Cc2cc(=O)[nH]c(=O)[nH]2)n1-c1ccccc1,19,n,n,n,n,n,n,
C[C@@H]1C[C@H]2[C@@H]3CCC4=CC(=O)C=C[C@]4(C)[C@@]3(F)[C@@H](O)C[C@]2(C)[C@@]1(O)C(=O)CO,n,n,n,n,n,x,x,
CC(C)(C)OC(=O)N1CCCC(C(=O)Nc2cccc(C(=O)N3CCCCC3)c2)C1 (stereo not given),x,n,x,x,x,x,x,
CN(C)S(=O)(=O)c1ccc2c(c1)/C(=C/c1cc3c([nH]1)CCCC3)C(=O)N2,45,n,n,n,n,105,n,
COc1ccccc1NC(=O)N1CCN(c2cc(-c3ccccc3)nc3ncnn23)CC1,19,n,n,n,n,n,23,
CCCCc1c(O)nc(SCC(=O)O)[nH]c1=O,n,n,n,n,n,x,x,
CCN(CC)c1ccc(/C=C/C(=O)C2C(=O)C=C(C)OC2=O)cc1 (stereo not given),64,n,n,n,n,95,n,
CC(C)(C)OC(=O)N1Cc2ccccc2C[C@H]1C(=O)NCC(=O)NCC1CCCO1 (stereo not given in full),n,n,n,n,n,x,x,
C=CC[C@@H](CC(=O)N(CCO)Cc1ccccc1)C(=O)NC[C@H](OC(=O)[C@@H](CC=C)Cc1ccc(F)cc1)c1ccccc1,n,n,n,n,n,x,x,
COc1ccccc1N1CCN(c2ccnc3cc(Cl)ccc23)CC1,n,n,n,n,n,x,x,
COc1ccc(Cl)cc1NS(=O)(=O)c1c(C)nc2sccn2c1=O,n,n,n,n,n,x,x,
O=C(CSc1nc2[nH]ncc2c(=O)n1-c1ccccc1Cl)N1CCCC1,18,n,n,n,n,n,n,
Cc1cc(C)c(S(=O)(=O)N2CCN(C(=O)CN3C(=O)NC4(CCCC4)C3=O)CC2)c(C)c1,n,n,n,n,n,x,x,
Cc1cc(Nc2ccccc2)cc(=O)n1C,n,n,n,n,n,x,x,
SMILES,IDE inh,IDE act,LANA-H2A inh,SUMO Mot1 rescue,HDAC3 inh,IDE cell inh cf,HEK293 tox,others
CSc1ccc(C2C(C#N)=C(N)Oc3c2ccc(=O)c2c(C)oc(C)c32)cc1 (stereo not given),29.8,n,n,n,n,109.4,25.2,
O=C1c2cccc3c(N4CCCCC4)ccc(c23)C(=O)N1c1ccccc1O,88.7,n,n,x,n,152.2,n,
CC1=CC(C)(C)Nc2ccc(C)cc21,n,n,n,n,n,x,x,
CC1CCCC(C)N1C(=O)COC(=O)c1ccco1 (stereo not given),n,n,n,n,n,x,x,
CCOC(=O)C1=CN(Cc2cccc(F)c2)S(=O)(=O)N(C)C1c1ccc(F)c(Cl)c1 (stereo not given),x,n,x,x,x,x,x,
O=c1c2[nH]c3ccc(Br)cc3c2ncn1CCCn1ccnc1,21,n,n,n,n,n,n,
CCc1ccccc1-n1c(SCC(=O)N2CCCC2)nc2[nH]ncc2c1=O,n,n,n,n,n,x,x,
COc1cc(/C=C/c2nc3ccccc3s2)cc(OC)c1O,142,n,n,n,n,103,n,
N#Cc1cccc(S(=O)(=O)N2CCN(c3ccnc4cc(Cl)ccc34)CC2)c1,20,n,n,n,n,n,n,
CCC(=O)NC(c1ccc(C)cc1)c1cc([N+](=O)[O-])c2cccnc2c1O (stereo not given),33.5,n,n,n,n,n,39.1,
Cc1ccc(C(=O)N[C@H](C(=O)Nc2sccc2C(N)=O)C(C)C)cc1,n,n,n,n,n,x,x,
C#CCOCCOCCOCCNc1nc(N2CCN(C(=O)CCCCCCCCCCNC(=O)[C@H](CCCCN)n3cc(C)nn3)CC2)nc(N2CCN(C(=O)CCCCCCCCCCNC(=O)[C@H](CCCN=C(N)N)n3cc(C[C@@H](C)CC)nn3)CC2)n1,n,x,n,n,n,x,x,
N#Cc1ccccc1Cn1cc(/C=C/[N+](=O)[O-])c2ccccc21,16,n,n,n,n,n,85,
CC(=O)Nc1ccc2nc(NC(=O)c3cccs3)sc2c1,n,n,n,n,n,x,x,
Cc1c(Cl)cccc1NC(=O)N1CCCN(c2nc(-c3ccccc3)ns2)CC1,17.2,n,n,n,n,n,50.7,
COc1cccc(NC(=O)C2=COCCO2)c1,n,n,n,n,n,x,x,
COc1ccccc1NC(=O)CCc1nc2ccccc2s1,n,n,n,n,n,x,x,
CC(=O)NNC(=O)CCn1c2c(c3ccccc31)CCCC2,n,n,n,n,n,x,x,
CCOCCCNC(=O)CNC(=S)N(Cc1ccccc1F)C1CCCCC1,n,n,n,n,n,x,x,
COC(=O)c1ccccc1Oc1ccc(NC(=O)c2ccco2)cc1,n,n,n,n,n,x,x,
Oc1[nH]c(=S)sc1/C=C1\C(c2ccccc2)=Nc2ccccc21,17.8,n,n,n,n,n,n,
Oc1sc(C=Nc2ccc(F)cc2)c2ccccc12,18,n,n,n,n,34,n,
